These results are taken from ChEMBL document CHEMBL3988442, “University of Dundee, Small-Polar-MMV Screening Library” (2021).

Out of some 69,000 compounds screened, about 950 (1.4%) showed an effect of 50% or more. Only a selection was taken, and strong results are over-represented in it overall.

This test concerns Mycobacterium tuberculosis. Description: Cornell M. t heat shock assay. Also: in the data most compounds retested in dose-response had high values. In kind it is functional, organism-based. More on the design: dose or concentration left out as unconfirmed.
Consider `CN(C)CCO[C@@H]1CC[C@H]2[C@H]1OCCN2C(=O)c1ccnnc1.O=C(O)C(F)(F)F`, for which the “Percent Effect” value is listed as -33.17%.

On to `CC(C1CCN(Cc2cccc(OC(F)F)c2)CC1)N1CCOCC1` (centres undefined), for which the “Percent Effect” value is recorded as 1.128%.

Regarding `COc1ccc(CN(Cc2cncn2C)CC2CCCO2)cc1OC.O=C(O)CC(O)(CC(=O)O)C(=O)O` (centres undefined), the “Percent Effect” value stood at -6.379%.

For the molecule `Cl.O=C(C1CCCC1)N1C[C@@H](c2ccsc2)[C@@H]2CN(C3CCCC3)CC[C@@H]21`, the “Percent Effect” value was found to be 3.962%.

Turning to `CC(=O)N1C[C@@H]2CC[C@H](C1)N(C(=O)CCc1n[nH]c3c1CCCC3)C2`, the “Percent Effect” value is -1.596%.

On to `FC1(F)CCN(Cc2ccncc2)CC12CCN(c1cccnc1)C2.O=C(O)C(F)(F)F.O=C(O)C(F)(F)F.O=C(O)C(F)(F)F` (centres undefined), for which the “Percent Effect” value is -5.593%.

In the case of `CCN(CCn1c(=O)oc2ccccc21)CC1CCOCC1`, the “Percent Effect” value is 86.99%.

Turning to `O=C(O)C(F)(F)F.O=C(O)C(F)(F)F.c1cncc(C2COC3(CCN(Cc4nccs4)CC3)C2)c1` (centres undefined), the “Percent Effect” value was found to be -9.404%.

Take `CCC(CN1CCCC1)n1cncc1-c1cnn(-c2ccccc2)c1.Cl` (centres undefined): the “Percent Effect” value is recorded as -7.106%.

Turning to `CCn1nc(C)c(CN(Cc2ccccn2)Cc2ccccc2Cl)c1C`, the “Percent Effect” value is 58.2%.

For `CCOCc1cnc2n1CCN(C(=O)Cc1cccs1)C2C` (centres undefined), the “Percent Effect” value came out at -15.31%.

Take `CC1=N[C@@]2(CC[C@@H]3CN(Cc4cccc(Cl)c4)C[C@@H]32)C(=O)N1CC1CC1.O=C(O)C(F)(F)F`: the “Percent Effect” value is recorded as 3.209%.

As for `CN(CCc1ccccn1)C(=O)c1cnn(-c2ccccc2F)c1N`, the “Percent Effect” value was 25.3%.

Consider `Cc1nnc(NCc2ccccc2Cl)c(C#N)c1C`, for which the “Percent Effect” value is listed as 29.74%.

As to `CC1(C)CC(=O)N(CC(=O)Nc2ccon2)c2ccccc21`, the “Percent Effect” value was 77.91%.

As to `CC(C)c1ccc(CN2C(=O)C3(CCNCC3)Nc3ccccc32)cc1`, the “Percent Effect” value amounted to 76.57%.

In the case of `CCN1Cc2ccccc2N(C(=O)C2CCC2)CCC1=O`, the “Percent Effect” value came out at 52.52%.

In the case of `Cn1cc(-c2nc(CN3CCN(CCO)CC3)cs2)cn1`, the “Percent Effect” value was 7.212%.

Consider `CCN1CC2(CC1=O)CN(Cc1ccsc1)CCN(C(=O)C(C)C)C2.O=C(O)C(F)(F)F` (centres undefined), for which the “Percent Effect” value is -8.211%.

As to `Cc1cnn(CCNCc2nc(-c3ccsc3)oc2C)c1`, the “Percent Effect” value was -4.227%.

Turning to `Cc1nc(C2CCN(Cc3ncc[nH]3)CC2)no1.O=CO`, the “Percent Effect” value is reported as -19.83%.

As for `Cc1ccsc1CN1CCc2nc3ccsc3c(=O)n2CC1.Cl`, the “Percent Effect” value was determined as 3.746%.

As to `COc1cccc(Nc2nc(C3CCNCC3)c3sc(C)c(C)n23)c1.Cl`, the “Percent Effect” value is 44.92%.

As to `O=C(Nc1ccc(N2CCCC2)nc1)N1CCc2sccc2C1`, the “Percent Effect” value is given as 0.2913%.

In the case of `Cc1nc(CN2C(=O)C[C@H]3[C@H]2CCN3CC2CCOC2)cs1.O=C(O)C(F)(F)F` (some centres undefined), the “Percent Effect” value is -4.028%.

In the case of `O=C(c1nc(COc2ccc3c(c2)OCO3)no1)N1CCCC1`, the “Percent Effect” value is reported as 24.96%.

With `Cl.Oc1cc(C2CCNCC2)nc(-c2ccsc2)n1`, the “Percent Effect” value was -3.533%.

As to `CCN(CC)c1ccc2ccc(C(=O)O)cn12`, the “Percent Effect” value was determined as 4.754%.

With `COc1ccccc1CC(=O)NCc1c(C)nc2cc(=O)[nH]n2c1C`, the “Percent Effect” value is on record as 71.9%.

Regarding `O=S(=O)(C1CC1)N1CCc2ncnc(-c3ccsc3)c2CC1`, the “Percent Effect” value turned out to be -2.171%.

With `CN(C)C(=O)CN1CCC2(CCN(CC3CC3)CC2)C1=O.O=C(O)C(F)(F)F`, the “Percent Effect” value is -28.35%.

With `COCCNS(=O)(=O)c1cccc2c1CN(C(=O)c1ccccc1)CC2`, the “Percent Effect” value is -0.08173%.

As for `Cc1cnccc1CNCc1ccc(OC23CCCN(CC2)C3)cc1` (centres undefined), the “Percent Effect” value was -9.053%.

Turning to `Cc1ccc(CN2CCC3(CC2)CN(c2cnn(C)c2)C(=O)CO3)o1.O=C(O)C(F)(F)F`, the “Percent Effect” value was -7.35%.

For the molecule `CN(C)C(=O)CN1CCc2ncnc(N(C)C)c2CC1.O=C(O)C(F)(F)F`, the “Percent Effect” value is reported as 23.34%.

For the molecule `COc1ccc(-c2nc(CNC(C)Cn3cccn3)cs2)cc1` (centres undefined), the “Percent Effect” value was determined as 58.05%.

On to `COCCN1C(=O)CC(N2CCN(c3ccc(F)cc3)CC2)C1=O` (centres undefined), for which the “Percent Effect” value is recorded as -16.16%.

For the molecule `CCc1ncnc2c1CCN(C(=O)c1ccccn1)CC2.O=C(O)C(F)(F)F`, the “Percent Effect” value turned out to be -22.3%.

In the case of `COc1ccc(CNC(=O)Cn2ccc3sccc3c2=O)cc1`, the “Percent Effect” value amounted to -0.6252%.

`COC(=O)N1CCC(Nc2cccc(F)c2C(C)=O)C1` (centres undefined): the “Percent Effect” value was 10.56%.

Take `CC(C)NC(=O)N1C[C@H](OCc2cccnc2)[C@H]2COC[C@H]21.O=C(O)C(F)(F)F`: the “Percent Effect” value was 2.427%.

For `CNS(=O)(=O)c1cccc(S(=O)(=O)Nc2ncc(C)s2)c1`, the “Percent Effect” value is recorded as 68.64%.

As to `CC(C)N1CCc2c(C(=O)N3CCOCC3)nn(C)c2C1.O=C(O)C(F)(F)F`, the “Percent Effect” value is 1.567%.

As to `O=C(c1cnc(-c2ccccn2)s1)N1CCCC(n2cccn2)C1` (centres undefined), the “Percent Effect” value worked out at -7.844%.

As to `CCOC(C)C(=O)NCCNS(C)(=O)=O` (centres undefined), the “Percent Effect” value stood at 69.12%.

Consider `O=C(O)C(F)(F)F.O=C1CC[C@]2(CC[C@@H](NCc3ccsc3)CC2)N1Cc1ccccc1`, for which the “Percent Effect” value came to -7.125%.

For `CCc1[nH]c2c(CNc3cc(C)nc(NC)n3)cc(C)cc2c1C`, the “Percent Effect” value is reported as 100.4%.

For `O=C(CN1CC(c2nc(C3CC3)no2)C1)NCc1ccc(F)cc1.O=C(O)C(=O)O`, the “Percent Effect” value is reported as -19.44%.

For the molecule `CO[C@@H]1CCN(Cc2c(C)noc2C)[C@@H]2CN(Cc3cccnc3)C[C@@H]21.O=C(O)C(F)(F)F.O=C(O)C(F)(F)F.O=C(O)C(F)(F)F`, the “Percent Effect” value is listed as 14.07%.

As for `COCC1c2nnn(CC3CC3)c2CCN1C(=O)c1ccnnc1` (centres undefined), the “Percent Effect” value is reported as -6.272%.

`COc1ccccc1Oc1ncccc1CNC(=O)[C@@H](C)NC(C)=O`: the “Percent Effect” value is given as 11.05%.

Turning to `CC(C)Oc1ccc(CNC(=O)C2CCS(=O)(=O)C2)cn1` (centres undefined), the “Percent Effect” value stood at -25.56%.

Take `CCn1ccnc1CNc1nccc(-c2c(C)nn(C)c2C)n1`: the “Percent Effect” value was 4.641%.

Take `COCCCNC(=O)CN(C)C(=O)c1cc(Cl)ccc1O`: the “Percent Effect” value was 100.8%.

Take `CCc1cc(N(C)Cc2ccncn2)n2nc(C)c(C)c2n1`: the “Percent Effect” value is reported as 89.97%.

Consider `c1cnc(N2CCC(c3n[nH]c4ncccc34)C2)nc1` (centres undefined), for which the “Percent Effect” value is listed as -8.956%.

`COCC(=O)NC1CC2(CCN(CC3CC3)CC2)Oc2ccccc21.O=C(O)C(F)(F)F` (centres undefined): the “Percent Effect” value came to -26.45%.

In the case of `COCCN1CCOCC12CCN(C(=O)c1cccnc1)CC2.O=C(O)C(F)(F)F`, the “Percent Effect” value stood at -43.19%.

Turning to `CC[C@H]1CN2CC[C@H]1C[C@@H]2CNCc1ccc(N(C)C)cc1`, the “Percent Effect” value is listed as 1.41%.
